VP16 counter: Gal4-VP16 reporter inhibition counter-screen; Drosophila S2 Gal4-VP16 UAS-luciferase, luminescence, 20 h; Potency, µM (titrated, usually from 53.6 µM), inactives show top-dose activity, negative = inhibition, most hits filed as inhibitors; hit rate 3.5% among 310,000;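 further: Gal4-VP16 expression switched on by copper sulfate through the metallothionein promoter; on the % scale 0 is the no-effect control and ±100 the full control effect; nearly all actives have a fitted effect of over 50% in size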
MCF10A rereplic: DNA re-replication induction in MCF 10a cells; MCF 10A DNA re-replication, Hoechst nuclear intensity, 48 h; Potency, µM (doses to about 46.1 µM), inactives show at the top dose activity, positive = re-replication, most hits filed as activators; hit rate 2.9% among 350,000; AID 624296; further: % of control where 0% means no effect; nearly all actives have a fitted effect of over 50% in size
ELG1 DNA repair: ELG1-dependent DNA repair inhibition | HEK293T ELG1-luciferase reporter, luminescence, 16 h; DNA damage induced by 5-fluorouridine | Potency, µM (titrated, usually from 46.1 µM), inactives show top-dose activity change, negative = inhibition, actives largely listed as inhibitors | hit rate 2.3% among 330,000 | AID 504467; further: on the % scale 0 is the no-effect control and ±100 the full control effect; nearly all actives have a fitted effect of over 55% in size
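DMSO vehicle served as the neutral condition. Each well held 2,000 cells given 5-fluorouridine plus compound; after 16 hr at 37 °C/5% CO2, ONE-Glo was added and luciferase measured 30 min later.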
SW480 rerep: induces DNA re-replication in SW480 colon adenocarcinoma cells. SW480 DNA re-replication, Hoechst DNA content imaging, 48 h. Potency, µM (titrated, usually from 46.1 µM), for the others: at the top dose re-replication activation, actives largely listed as activators. hit rate 1.8% among 340,000. AID 624297; further: % of control where 0% means no effect; nearly all actives have a fitted effect of over 55% in size
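Quantitative HTS format with DMSO vehicle controls; 48 hr drug incubation at 37 C, then 40 min Hoechst staining and scanning imager measurement at 405 nm excitation.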
RORgamma inh: ROR gamma (mouse) transcription inhibition; Potency, µM (doses to about 53.6 µM), without a hit: top-dose activity change, negative = inhibition, hits mostly inhibitors; Drosophila S2 Gal4-RORgamma UAS-luciferase reporter, 20 h; hit rate 5.4% among 310,000; further: on the % scale 0 is the no-effect control and ±100 the full control effect; nearly all actives have a fitted effect of over 60% in size
Target sequence (P51450 whole entry, looked up, the tested form may be a part): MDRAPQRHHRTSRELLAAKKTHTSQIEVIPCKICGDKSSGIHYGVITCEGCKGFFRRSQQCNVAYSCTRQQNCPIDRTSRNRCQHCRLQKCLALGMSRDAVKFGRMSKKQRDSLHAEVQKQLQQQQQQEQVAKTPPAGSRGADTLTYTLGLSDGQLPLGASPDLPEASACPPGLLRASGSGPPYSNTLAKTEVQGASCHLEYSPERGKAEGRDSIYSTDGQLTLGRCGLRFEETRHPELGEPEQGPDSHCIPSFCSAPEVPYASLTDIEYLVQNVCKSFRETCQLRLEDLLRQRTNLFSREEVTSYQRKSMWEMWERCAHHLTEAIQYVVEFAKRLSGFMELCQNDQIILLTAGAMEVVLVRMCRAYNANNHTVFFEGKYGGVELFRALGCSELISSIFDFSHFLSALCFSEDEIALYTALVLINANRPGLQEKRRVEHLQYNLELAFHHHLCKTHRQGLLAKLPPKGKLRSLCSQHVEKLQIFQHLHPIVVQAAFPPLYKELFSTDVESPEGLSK
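Stably transfected Drosophila Schneider cells are the test system, with ROR gamma fused to Gal4 and luciferase under UAS control; luminescence is read after 20 hr of 700 uM copper sulfate induction at ambient temperature.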
* marks the source's active call; other numbers are inactive results; ? = inconclusive; · = no result shown; [ ] = another dose, or the depositor's remark. An excerpt weighted towards active compounds, which were near 10% of everything screened. The call rests on the fitted dose curve; in most records, active means well fitted curve in the direction sought with a large enough effect; inconclusive means small, poorly fitted or top-dose-only effect, or another doubt; inactive means no such curve, though single readings can be large; an effect the other way counts as inactive or inconclusive. Potency means the concentration at half of the fitted maximal effect.

SMILES | VP16 counter | MCF10A rereplic | ELG1 DNA repair | SW480 rerep | RORgamma inh
CCc1cc(=O)oc2cc3occ(-c4ccc(OC)c(F)c4)c3cc12 | 13µM* | 2.3µM* | -14% | ? | ?
C/C(=N\NC(=O)c1ccncc1)c1cc2ccccc2oc1=O | 13µM* | -2% | 1% | ? | 7.9µM*
C=CCn1c(CSc2ccccc2[N+](=O)[O-])n[nH]c1=S | -18% | 0% | 0% | -4% | -41%
COc1ccc(N2C(=S)N=C(Nc3cccc(C)c3)C23CCCCC3)cc1 | 6.3µM* | -3% | 7% | -7% | 2.2µM*
O=C(NC1CC1)C1CCN(C2CCN(C(=O)CCOc3ccccc3)CC2)CC1 | -15% | 10% | 13% | 0% | -3%
COCc1ccc([C@@H]2C[C@H]3CN(Cc4ccccc4C)C(=O)[C@]34CCCN24)o1 | -3% | 19% | -2% | 4% | 27%
CCCCCOC(=O)C1=C(C)NC(=O)NC1c1ccccc1 (stereo unspecified) | 5% | ? | 7% | 15% | ?
Cc1ccc(NC(=S)Nc2cccc3cnccc23)cc1 | ? | 26% | ? | 0% | ?
Cc1ccc(CN2CCSCC2)c(C)c1 | -25% | -5% | 7% | -7% | ?
C=CCC1(CC=C)CCCN1C(=O)c1cc(COc2cccc(C(F)(F)F)c2)on1 | 13µM* | 5% | 4% | 5% | -29%
CC1=C(C(=O)Nc2ccc(C)cn2)C(c2cnn(C)c2)C2=C(CCCC2=O)N1 (stereo unspecified) | 10% | 0% | ? | 0.52µM* | 2%
Cc1ccc(/C(=N/Nc2ncnc3ccccc23)C(=O)O)cc1 | 0.89µM* | 12% | ? | 18µM* | 0.05µM*
CC(C)(C)c1ccc(-c2noc(CCC(=O)NCc3ccco3)n2)cc1 | 4µM* | ? | 1% | 8% | 0.32µM*
CC(C)OC(=O)c1cc2c(ccn2-c2ccc(F)cc2)n1CC(=O)N1CCN(C(=O)c2ccco2)CC1 | -2% | -7% | 8.2µM* | -1% | -10%
COc1ccc(S(=O)(=O)c2c(O)cc(C)c(NS(=O)(=O)c3ccccc3)c2C)cc1 | -5% | ? | -4% | 9% | 25%
COc1ccccc1Nc1nc(N)nc(CN2CCC(Cc3ccccc3)CC2)n1 | ? | 6% | -13% | -1% | 8.9µM*
COc1ccc(C(=O)Nc2ccnn2C2CCN(Cc3ccccn3)CC2)cc1 | -5% | 5% | 29% | 15% | 3%
Cc1cccc(C)c1OCc1nc2ccccc2c(=O)n1/N=C/c1c[nH]c2ccccc12 | -15% | 8% | 8.2µM* | 14% | ?
O=c1cc(CSc2nc(NCc3ccccc3)c3ccccc3n2)nc2ccc(Cl)cn12 | 21% | 1% | ? | -1% | 4.5µM*
NNC(=S)Nc1cccc(Cl)c1 | ? | -26% | -3% | ? | 7.9µM*
Cc1ccc(S(=O)(=O)N[C@@H](Cc2ccccc2)C(=O)N2CCC(C(=O)N[C@@H](CC(C)C)C(=O)O)CC2)cc1 | -5% | -5% | 9% | -2% | -2%
COC(=O)c1ccc(C[n+]2ccccc2)cc1 | 12% | 0% | -2% | -1% | 0.1µM*
O=C(Cc1cccs1)NCc1ccc(F)cc1 | 19% | 4% | ? | -4% | 28%
COc1ccc(CCNC(=O)CC(Cc2ccc(C)cc2)C(=O)O)cc1OC (stereo unspecified) | 11% | -1% | -1% | -30% | -3%
Nc1cccc2c1C(=O)N(C(=O)/C=C/c1ccc(F)cc1)C2=O | -2% | ? | ? | ? | 13µM*
SMILES | VP16 counter | MCF10A rereplic | ELG1 DNA repair | SW480 rerep | RORgamma inh
COc1ccc(C(=O)Nc2ccccc2N2CCN(C(=O)C(C)C)CC2)cc1Cl | -3% | 3% | 23µM* | 0% | -15%
O=[N+]([O-])c1cc(Cl)cc(/C=N/Nc2nc3ccccc3s2)c1O | 2.2µM* | ? | 3% | ? | 0.89µM*
CCCCn1c(/N=C/c2ccccc2NS(=O)(=O)c2ccc(C)cc2)nc2ccccc21 | ? | ? | ? | -1% | -33%
CCc1ccc(CNC(=O)CCCn2c(=O)c3cccn3c3cccnc32)cc1 | -14% | 15% | 2% | -7% | -21%
Cc1noc(NS(=O)(=O)c2ccc(NC(=O)CC(C)C)cc2)c1C | -7% | 3% | 11% | 2% | -26%
CCCCCCSc1ccc([C@@H]2[C@H]3C(=O)N(C)C(=O)[C@H]3[C@]3(C(=O)OC)CCCCN23)cc1OC | · | 15µM* | ? | 0% | ·
CN(C)S(=O)(=O)c1cccc(NC(=S)NC(=O)C2CCCCC2)c1 | ? | ? | ? | -7% | ?
O=C(Nc1cccc(F)c1)C1CCCN(c2cnccn2)C1 (stereo unspecified) | 4% | 4% | 5% | 1% | 7%
COCCNS(=O)(=O)c1cc2[nH]c3c(c2cc1C)C(=O)CC(C)(C)C3 | -3% | 16% | -8% | -2% | 19%
Nc1c(C(=O)OCC2CCCO2)c2nc3ccccc3nc2n1C1CCCC1 (stereo unspecified) | -4% | ? | ? | 27% | 1%
COc1ccccc1/C=N/n1c(N)c(C(=O)NC2CCCCC2)c2nc3ccccc3nc21 | -3% | 10µM* | 0% | 4.1µM* | 5%
NC(=O)NC(=O)COC(=O)/C=C/c1cccs1 | 3% | 1% | 8% | ? | 8%
O=C(CN1C(=O)NC2(CCc3ccccc32)C1=O)c1cccs1 (stereo unspecified) | · | 30% | 10% | 0% | ·
O=C(Nc1ccc2c(c1)C(=O)NC2=O)c1cc(Cl)ccc1Cl | 4% | 11% | -15% | -11% | -2%
C/C(=N\Nc1nc(C)c(C)s1)c1ccc([N+](=O)[O-])cc1 | ? | ? | 1% | 5% | 11µM*
Nc1ccc(C(=O)N/N=C/c2sc(N3CCOCC3)nc2-c2ccccc2)cc1 | -19% | 15% | ? | -8% | ?
COc1cc2ccccc2cc1C(=O)NCc1ccncc1 | -3% | 2% | 14% | 1% | -14%
COCCCn1c(N)c(-c2nc3ccccc3n2C)c2nc3ccccc3nc21 | 7.1µM* | 23µM* | ? | ? | 4µM*
